Screening results as filed in PubChem.
GLP-1R agonist – agonists of human GLP-1 receptor. 380,000 tested, 0.007% active. Potency, µM (highest dose often 45.6 µM), inactives show top-dose activation, most hits filed as activators. HEK293 GLP-1R CRE-luciferase, luminescence, 4-6 h; cells express a hypersensitive GLP-1R form; note: % of control where 0% means no effect
GLP1R cytotox – cytotoxicity in counter-screen for GLP-1R inverse agonists. HEK293 cAMP-luciferase reporter cells, luminescence, 24 h. Potency, µM (top dose mostly 38.3 µM), inactives show at the top dose activity change, negative = inhibition, hits mostly inhibitors. 410,000 tested, 0.13% active;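 note: loss of luciferase light is scored as toxicity; % is set by controls: 0 for no effect and ±100 for the full control effect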
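Step one: seed cells (200 cells/uL, DMEM with 10% Nu serum, 1% pen-strep). Step two: 12-hour incubation at 37 deg C. Step three: pin 23 nL compound, incubate 24 hr. Step four: add luciferase reagent, read luminescence 12 min later.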
VP16 counter – inhibits Gal4-VP16 luciferase reporter, ROR gamma counter-screen. Drosophila S2 Gal4-VP16 UAS-luciferase, luminescence, 20 h. 310,000 tested, 3.5% active. Potency, µM (titrated, usually from 53.6 µM), inactives show top-dose activity, negative = inhibition, actives largely listed as inhibitors. AID 2546;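 note: Gal4-VP16 expression switched on by copper sulfate through the metallothionein promoter; % is set by controls: 0 for no effect and ±100 for the full control effect; nearly all actives have a fitted effect of over 50% in size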
RORgamma inh – inhibitors of mouse ROR gamma transcriptional activity; 310,000 tested, 5.4% active; Drosophila S2 Gal4-RORgamma UAS-luciferase reporter, 20 h; Potency, µM (doses to about 53.6 µM), without a hit: at the highest dose activity change, negative = inhibition, usual class: inhibitors; note: % is set by controls: 0 for no effect and ±100 for the full control effect; nearly all actives have a fitted effect of over 60% in size
Target sequence (P51450 whole entry, looked up, the tested form may be a part): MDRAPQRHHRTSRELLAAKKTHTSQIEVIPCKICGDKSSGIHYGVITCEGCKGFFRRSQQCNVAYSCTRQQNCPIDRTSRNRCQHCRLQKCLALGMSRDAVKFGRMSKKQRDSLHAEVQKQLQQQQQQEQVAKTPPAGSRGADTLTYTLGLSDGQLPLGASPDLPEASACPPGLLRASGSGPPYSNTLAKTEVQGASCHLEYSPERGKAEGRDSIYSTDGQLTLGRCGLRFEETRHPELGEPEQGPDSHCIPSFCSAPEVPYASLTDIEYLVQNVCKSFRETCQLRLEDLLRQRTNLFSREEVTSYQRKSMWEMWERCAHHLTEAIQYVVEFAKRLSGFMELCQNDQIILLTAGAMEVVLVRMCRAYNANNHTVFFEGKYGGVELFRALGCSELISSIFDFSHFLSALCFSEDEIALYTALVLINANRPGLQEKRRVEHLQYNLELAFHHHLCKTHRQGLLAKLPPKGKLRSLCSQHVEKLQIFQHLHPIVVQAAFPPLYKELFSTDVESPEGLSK
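Drosophila S2 cells stably expressing Gal4-DBD/mouse RORγ fusion under metallothionein promoter plus UAS-luciferase; compound 1 h, then 700 uM CuSO4 induction for 20 h at ambient temperature; inhibition read as reduced luminescence.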
GLP-1R inv ag – GLP-1 receptor (human) inverse agonism; P43220; Potency, µM (series often up to 38.3 µM), without a hit: top-dose activity change, negative = inhibition, most hits filed as inhibitors; HEK293 GLP-1R CRE-luciferase, luminescence, 24 h; GLP-1R form is constitutively active; 410,000 tested, 1.6% active; note: % is set by controls: 0 for no effect and ±100 for the full control effect; nearly all actives have a fitted effect of over 55% in size
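Constitutively active GLP-1R drives a cAMP-responsive luciferase in stably transfected HEK293 cells; test compounds are added after overnight (12 h) attachment and left 24 hr, and signal loss in luminescence marks inhibition.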
An asterisk follows results filed as active; ? = inconclusive; . = no result given; [ ] = dose if it differs, or a comment. This is a sample that favours compounds with a hit; in the whole collection about 5.9% have one here. Calls come from the whole dose curve; as a rule, active = well fitted curve in the direction sought with a large enough effect; inconclusive = small, poorly fitted or top-dose-only effect, or another doubt; inactive = no such curve, though single readings can be large; an effect the other way counts as inactive or inconclusive. Potency is the fitted concentration of half-maximal effect.

SMILES	GLP-1R agonist	GLP1R cytotox	VP16 counter	RORgamma inh	GLP-1R inv ag
COc1ccc2nc(C)cc(Sc3nc4ccccc4s3)c2c1	8.4%	?	?	14.1µM*	?
CCn1c(-c2csc(-c3ccccc3)n2)n[nH]c1=S	-0.2%	?	6.31µM*	2.51µM*	?
O=C(Cc1cccs1)Nc1ccc(S(=O)(=O)N2CCCCC2)cc1	6.5%	-25.7%	.	2.3%[0.365 µM]	10µM*
COc1ccc(NC(=S)Nc2cccc([N+](=O)[O-])c2)cc1	-1.3%	2.9%	-29.7%	12.6µM*	0.0%
CC1CC(C)CN(CCCNC(=O)c2ccc3c(c2)N(Cc2ccccc2)C(=O)c2ccccc2S3=O)C1 (stereo not given)	-6.7%	-5.5%	-17.5%	11.2µM*	?
COc1cccc(NC(=O)CN(C)CC(=O)Nc2cccc(C(F)(F)F)c2)c1	26.1%	-11.9%	4.3%	10.3%	7.08µM*
CCS(=O)(=O)N1Cc2ccccc2CC1C(=O)Nc1nc2ccccc2[nH]1 (stereo not given)	-6.1%	-13.6%	-25.7%	?	-27.8%
C=CCc1cc(Cl)ccc1OCCNCCN1CCOCC1	-1.8%	12.8%	-1.1%	-41.2%	10µM*
O=C(NCC(c1ccco1)N1CCCCC1)C(c1ccccc1)c1ccccc1 (stereo not given)	4.6%	0.4%	5.8%	0.4%	11.2µM*
Cc1ccc(C)c(NC(=O)C(Cc2ccccc2)n2cccc2)c1 (stereo not given)	.	-8.1%	.	.	10µM*
COC(=O)NC(CC(C)=O)c1cccs1 (stereo not given)	.	.	1.0%[10 µM]	-18.1%[10 µM]	.
COCCCNC(=O)c1ccc2c(=O)n(C3CCCC3)c(=S)[nH]c2c1	-14.3%	4.1%	?	14.1µM*	0.6%
COc1ccccc1C(=O)OCC(=O)NC12CC3CC(CC(C3)C1)C2	11.9%	11.4%	.	.	10µM*
COc1cccc(Nc2nc(-c3cccs3)nc3ccccc23)c1	27.2%	-5.5%	0.0%	41.9%	11.2µM*
C=CCOn1c(-n2nc(C)cc2C)nc2ccccc2c1=O	10.0%	0.0%	-13.4%	?	14.8%
O=C(CC1SC(=Nc2ccc(OC(F)F)cc2)N(CCN2CCOCC2)C1=O)Nc1ccccc1 (stereo not given)	8.0%	-8.5%	-12.4%	?	10µM*
CC(Nc1cccc2ccccc12)C(=O)N/N=C/c1ccc([N+](=O)[O-])cc1 (stereo not given)	17.4%	13.9%	14.1µM*	12.6µM*	?
CCOC(=O)c1cnc(-n2nc(C)cc2C)nc1Nc1cccc(C(=O)O)c1	1.7%	1.0%	5.2%	-3.3%[10 µM]	7.6%
COc1ccc(-c2noc(-c3ccc(Cl)cc3[N+](=O)[O-])n2)cc1OC	14.8%	10.7%	-2.1%	32.6%	67.0%
Cc1oc(C(C)(C)C)cc1C(=O)NC1CCN(Cc2ccccc2)CC1	-1.3%	-29.2%	3.3%	-1.9%	12.6µM*
Cc1ccc(C)c(NC(=O)c2ccccc2O)c1	-5.8%	-18.8%	?	?	?
COc1ccc(OCc2cccc(C(=O)NN)c2)cc1	-4.0%	0.8%	?	14.1µM*	?
CN(CC(=O)Nc1ccc(Cl)cc1)c1ccc(S(=O)(=O)N2CCCCC2)cc1[N+](=O)[O-]	-1.2%	-12.9%	?	?	10µM*
C=CSc1sc(Cl)c(N2CCOCC2)c1[N+](=O)[O-]	11.1%	-0.7%[7.66 µM]	-17.2%[10 µM]	-10.2%	5.5%[7.66 µM]
COc1ccc(C(=O)N2CCC3(CCCN(CC(C)C)C3)CC2)cc1	.	.	-5.4%	-3.8%	.
CC(=O)OC[C@@H]1O[C@H](C/C=N\OC[C@@H](O)COCc2ccco2)C=C[C@@H]1OC(C)=O	.	.	-12.6%[10 µM]	31.0%[10 µM]	.
CC(C)c1ccc(S(=O)(=O)c2cnc(SCC(=O)Nc3cccc(C(F)(F)F)c3)nc2N)cc1	-8.0%	-9.5%	.	.	?
C/C(=N\Nc1ncc(Cl)cc1Cl)c1ccc(N2CCOCC2)cc1	4.7%	?	?	5.01µM*	-66.7%[7.66 µM]
Cc1ccccc1C(=O)Nc1cccc(C(=O)OCc2cc(=O)n3c4c(sc3n2)CCCC4)c1	.	-9.7%	.	.	3.4%
CCOC(=O)Cc1csc(N/N=C\c2ccc(N(C)C)cc2)n1	3.1%	2.0%	-3.0%	?	-6.6%
